Experimental findings from PubChem BioAssay AID1117361 (Southern Research Institute, 2015) are described below.

SMILES strings stand for the structures. About 900 (25%) of roughly 3,600 compounds were called active. The list is a sample of the results. Potency and affinity values are given separately. Unmarked numbers belong to inactive results. How the calls were made is not given here.

This test concerns the target Protein Tat (Human immunodeficiency virus type 1 group M subtype B (isolate HXB2)) (UniProt P04608). The test can be described thus: HIV-1 Tat–TAR interaction blockers – biochemical, fluorescence polarization, FAM-labeled TAR RNA, counter-screen for Vif-APOBEC3G degradation inhibitor project, dose response (AID 1117361). The conditions noted are these: Tat-TAR RNA binding; series mostly up to 100 µM; inhibition: at the top concentration. (In general: Fluorescence polarisation rises when a labelled molecule tumbles more slowly, as on binding a larger partner.)
Turning to `COc1ccccc1NC(=O)COC(=O)c1c(NC(C)=O)sc(C)c1C`, the “inhibition” value was 11.7%. Same read-out and setting: to `CCOc1ccc(-n2c(SC)nc3c(c2=O)SCC3)cc1` belongs 4.73%; to `CC(C)Oc1ccc(CNCC2(O)CCOC(C)(C)C2)cc1` (stereo not given), 0.68%.

As to `Cc1sc(NC(=O)CSc2nnnn2C(C)C)c(C#N)c1C`, the molecule was classed as inactive. Regarding `CNc1sc(C(=O)c2cccs2)c(N)c1-c1nc2ccccc2s1`, the “inhibition” value is 3.01%. Same read-out and setting: to `COCCNC(=O)CN1C(=O)CSc2ncccc21` belongs 10.2%; to `CC(=O)OC1OCCOC1NC(=S)Nc1ccc(C)cc1` (stereo not given), 12.4%. Same read-out and setting: for `COc1ccc(OCc2nnc3n2N=C(c2ccc(OC)cc2)CS3)cc1` the value was 6.08%. The same measure, in the same setting: to `CCn1c(SCC(=O)c2ccc(F)cc2)nnc1-c1ccoc1C` belongs 12.2%. With `COc1ccc(C(=O)O)cc1S(=O)(=O)N1CCCc2ccccc21`, the molecule was classed as inactive. Take `CCOc1cc(C)c(Cl)cc1S(=O)(=O)NCc1ccco1`: the “inhibition” value was 2.7%. As for `CCCCOc1ccccc1C1NC(=O)NC(C)=C1C(=O)OCc1ccco1` (stereo not given), the “inhibition” value was 14.3%. On the same count and under the same terms, to `COC(=O)CSc1nnc(-c2ccccc2OC)n1-c1ccc(C)cc1` belongs 7.5%.

With `Oc1cc2c(cc1O)[C@@H](c1ccccc1)CNCC2`, the “inhibition” value was 13.2%. Take `CC1CCc2cc(F)ccc2N1C(=O)CSc1nnc(-c2cccs2)n1C` (stereo not given): the call was inactive. `CCOc1cc(S(=O)(=O)NCc2ccccn2)c(C)cc1C`: the “inhibition” value is 2.7%. Same read-out and setting: to `O=C(Cn1nnc(-c2ccccc2-n2cnnn2)n1)c1ccccc1` belongs 4.73%; to `O=C(CN1C(=O)/C(=C\c2cccs2)SC1=S)Nc1cccc(C(=O)O)c1`, 21.4%; to `C=CCOc1ccc(/C=C2\SC(=S)N(CCC(=O)O)C2=O)cc1`, 3.99% [at 50 µM]. Same read-out and setting: to `CC(=O)O/N=C/c1c(N2CCOCC2)n(C)c2ccccc12` belongs 6.82%; to `CCS(=O)(=O)Nc1ccc(C(=O)CC2(O)C(=O)Nc3ccccc32)cc1` (stereo not given), 6.08%; to `CCOC(=O)C1CCCN(C(=O)c2ccc(CS(=O)(=O)c3ccc(Br)cc3)o2)C1` (stereo not given), 10.8%.

As for `COc1ccc(S(=O)(=O)Cc2ccc(C(=O)NC(C)C)o2)cc1`, the “inhibition” value was 14.9%. Consider `CCOC(=O)CSc1nnc(CNC(=O)c2cccs2)n1CCc1ccccc1`, for which the “inhibition” value is 4.09%. The same measure, in the same setting: to `COc1ccccc1N(CC(O)CN1C(=O)NC(C)(C)C1=O)S(=O)(=O)c1ccc(C)cc1` (stereo not given) belongs 2.7%; to `Cc1ccc(SCC2=NNC(=O)C2)cc1`, 13.6%.

With `Cc1nn(Cc2ccccc2)c(C)c1/C=N/NC(=O)c1ccccc1O`, the “inhibition” value is 4.12%. Take `CN(C)/C=N/NC(=O)c1ccccc1Cl`: the call was inactive. Turning to `Cc1nc2ccc(S(=O)(=O)N(C)CC(=O)N3CCc4ccccc43)cc2s1`, the “inhibition” value was 4.09%. On the same count and under the same terms, to `COC(=O)[C@@]1(Cc2ccc(OC)cc2)[C@H]2c3cc(C(=O)N(C)C)n(C[C@H](O)CO)c3C[C@H]2CN1C(=O)c1ccccc1` belongs 2.47%. Consider `CCOC(=O)c1sc2ncnc(N3CCN(C(=O)OCC)CC3)c2c1C`, for which the call was inactive. For `COc1ccc(-c2nc(CS(=O)CC(=O)NCc3ccco3)c(C)o2)cc1` (stereo not given), the “inhibition” value was 14.2%. The same measure, in the same setting: to `CCCCC(O)(CCCC)C(=O)N/N=C(\C)c1ccc(Cl)cc1` belongs 14%; to `Cc1ccc2nc(SCC(=O)N(CC(C)C)c3c(N)n(CC(C)C)c(=O)[nH]c3=O)[nH]c2c1`, 16.9%. `COc1ccc(NC(=O)C2CCCN(S(=O)(=O)c3cccnc3)C2)cc1` (stereo not given): the outcome was inactive.

`O=c1[nH]c2ccccc2c(O)c1-[n+]1ccccc1`: the “inhibition” value was 4.12%. Still for that read-out and setting: to `CCC(C)[C@H](NC(=O)Nc1ccccc1F)C(=O)OC` (stereo not given in full) belongs 4.12%; to `COC(=O)C(NC(=O)C(NC(=O)c1ccccc1)C(C)C)C(C)C` (stereo not given), 8.78%. Regarding `CCOC(=O)c1ccccc1NC(=O)CSc1nccn1C`, the “inhibition” value is 4.77%. On the same count and under the same terms, for `O=[N+]([O-])c1ccc(N2CCN(c3ccc(Cl)nn3)CC2)c(Cl)c1` the value was 2.73%.

Take `CCc1ccc(C(=O)Nc2cccnc2Oc2ccc(Cl)cc2)cc1`: the result was inactive.

On to `Cc1cc(C)cc(OCC(=O)NNC(=O)CN2C(=O)c3ccccc3C2=O)c1`, for which the molecule was called inactive. Consider `CC1=CC(C)(C)Nc2ccc(OC(=O)c3cccnc3)cc21`, for which the “inhibition” value was 11.5%. Still for that read-out and setting: for `O=C(Nc1ccccc1[N+](=O)[O-])C1C(c2ccccc2)=C1c1ccccc1` the value was 0.68%; for `Cc1ccc(C(=O)NNS(=O)(=O)c2ccccc2[N+](=O)[O-])cc1`, 9.07%; for `O=C(COc1cccc2cccnc12)N1CCc2ccccc2C1`, 8.87%.

As to `O=C(NN=C1CCCCCC1)c1cccnc1`, the outcome was inactive. Same read-out and setting: for `Cc1cc(C)n(CC(=O)NNC(=O)c2ccc(NC(=O)CC#N)cc2)n1` the value was “inactive”. In the case of `CN(CCOCCOc1ccc2ccccc2c1)Cc1ccccc1`, the call was inactive.

Consider `Cc1c(C(=O)Nc2ccncc2)oc2c1C(=O)CC(C)(C)C2`, for which the “inhibition” value is 9.46%. As to `CC(C(=O)Nc1ccc(F)c(F)c1F)N1CCCCCC1` (stereo not given), the “inhibition” value was 6.82%. For the molecule `CCOC(=O)/C(C#N)=C/c1c(OCC)n(CC)c2ccccc12`, the outcome was inactive.

For `COC1=CC(=O)c2c(ccc3ncnc(N)c23)C1=O`, the outcome was inactive. `CC(C)n1c(CCC(=O)O)ccc1-c1ccccc1`: the “inhibition” value was 18.2%.

As for `CCOC(=O)c1cc(-c2ccccc2)n(CC(=O)O)c1C`, the “inhibition” value was 1.35%.

Turning to `Cc1c(CN2CCC(CO)(Cc3cccc(C(F)(F)F)c3)CC2)c2ccccc2n1C`, the “inhibition” value is 3.3%. On to `CCOc1ccc(-n2cnnn2)cc1S(=O)(=O)NCCc1ccc(OC)c(OC)c1`, for which the outcome was inactive. Same read-out and setting: to `O=C(CSc1nccc(=O)[nH]1)Nc1ccc2c(c1)OCCO2` belongs “inactive”. Regarding `Cc1nc(NC(=O)CN2CCOCC2)sc1-c1ccccc1`, the “inhibition” value was 0.68%. The same measure, in the same setting: for `C=CCn1c(N2CCCCCC2)nc2c1c(=O)[nH]c(=O)n2C` the value was 10.4% [at 50 µM].

For the molecule `Cc1ccc2[nH]c(=O)c(C3C(C#N)=C(N)Oc4c3ccc3cccnc43)cc2c1` (stereo not given), the “inhibition” value was 3.01%. With `CC(=O)OC(C)C1C2=C(C(=O)CC1(C)O)C(=O)c1c(ccc(-c3ccc4c(c3O)C(=O)C3=C(C4=O)C(C(C)OC(C)=O)C(C)(O)CC3=O)c1O)C2=O` (stereo not given), the molecule was called inactive.

Take `CCNC(=O)C1CC(=O)N(Cc2ccc(F)cc2)C(=Nc2ccc(OC)cc2)S1` (stereo not given): the result was inactive. Regarding `N#C/C(C(=O)N1CCOCC1)=C1/SC(Cc2ccccc2)C(=O)N1c1ccccc1` (stereo not given), the “inhibition” value is 6.08%. Same read-out and setting: to `CCc1ccc(N/C(SCc2cccc(F)c2)=C(/C#N)C(=O)NCc2ccco2)cc1` belongs 8.19%; to `Cc1ccc2nsnc2c1S(=O)(=O)N(Cc1ccco1)Cc1cc2cccc(C)c2[nH]c1=O`, 1.36%. Take `CCOc1ccc2[nH]c(=O)c(CN(Cc3nnnn3Cc3ccco3)C3CCCCC3)cc2c1`: the molecule was classed as inactive. On the same count and under the same terms, for `CCN(Cc1ccccc1)Cc1nnnn1Cc1ccccc1` the value was “inactive”. `Cc1ccc2[nH]c(=O)c(CN(Cc3cccs3)Cc3nnnn3Cc3ccccc3)cc2c1`: the “inhibition” value is 20.5%. Turning to `Cc1ccc(-n2ncc(C#N)c2/N=C/N2CCCCCC2)cc1`, the “inhibition” value was 4.05%. Turning to `O=C1OCCC1Sc1nc2ccccc2n1Cc1ccccc1` (stereo not given), the molecule was called inactive.

On to `Cn1c(=O)oc2cc(S(=O)(=O)Nc3cccc(C(=O)O)c3)ccc21`, for which the “inhibition” value was 8.19%. `CCOC(=O)c1ccc(NS(=O)(=O)c2ccc3oc(=O)[nH]c3c2)cc1`: the molecule was classed as inactive. For the molecule `COC(=O)c1sc(NC(=O)c2ccc(Cn3cc(Cl)cn3)o2)c(C#N)c1C`, the “inhibition” value is 25%.

Consider `CCOc1ccc(/C=C2\SC(=S)N(CCC(=O)O)C2=O)cc1`, for which the “inhibition” value was 0.82%. In the case of `Cc1ccc(OCCSc2nnc(-c3ccncc3)n2C)cc1`, the “inhibition” value is 2.73%.

As to `CC(Oc1cccc2cccnc12)C(=O)N/N=C/c1ccc2c(c1)OCO2` (stereo not given), the “inhibition” value is 4.12%.

With `COc1cc(NC(=O)c2noc3c2CCC3)c(OC)cc1Cl`, the “inhibition” value is 2.34%. In the case of `O=C(c1cccs1)N1CCN(C/C=C/c2ccccc2)CC1`, the “inhibition” value is 2.03%.

Turning to `c1ccc2c(c1)NCC1CCCN21` (stereo not given), the outcome was inactive.

Regarding `COc1ccccc1NC(=O)c1oc2ccc(C)cc2c1C`, the molecule was classed as inactive. For the molecule `Cc1nnc(-c2cnn(-c3ccccc3)c2N)n1Cc1cccc(C(F)(F)F)c1`, the “inhibition” value was 4.05%. In the case of `O=C(NCC1CCCO1)c1cc2ccccc2oc1=O` (stereo not given), the molecule was classed as inactive. As for `CCOC(=O)N1CCC(NC(=O)c2cc3c(C)nc4ccccc4c3o2)CC1`, the “inhibition” value was 21.6%. As to `CC(C)Oc1ccc(-c2cc(C(=O)NCCN3CCOCC3)c3ccccc3n2)cc1`, the molecule was classed as inactive.

Regarding `O=C(Nc1ccccc1C(=O)NCC1CCCO1)c1ccccc1` (stereo not given), the molecule was classed as inactive. With `CCNC(=S)Nc1cccc(S(=O)(=O)NC2=NCCC2)c1`, the molecule was classed as inactive.

For `O=[N+]([O-])c1ccc(Cl)c(S(=O)(=O)Nc2cccc(S(=O)(=O)NC3=NCCC3)c2)c1`, the molecule was called inactive. On to `CCOC(=O)N1CCC(NC(=O)c2cc(C(=O)NCc3cccc(Cl)c3)ccc2CO)CC1`, for which the “inhibition” value was 1.36%. As to `Cc1ccc2cccc(S(=O)(=O)N3CCN(c4ccccc4F)CC3)c2n1`, the molecule was called inactive. Same read-out and setting: for `S=C(N/N=C/c1cccs1)NC1CC2CCC1C2` (stereo not given) the value was “inactive”; for `CC1=C(C(=O)OC(C)C)C(c2ccc(Br)s2)NC(=O)N1C` (stereo not given), “inactive”; for `COC(=O)Nc1ccc(C)c2nsnc12`, “inactive”. For the molecule `COc1ccccc1Cn1c(-c2ccccc2OC)nc2ccccc21`, the “inhibition” value is 6.14%. Regarding `CCOc1ccc2nc(SCC(=O)c3cccs3)sc2c1`, the call was inactive. Same read-out and setting: to `O=C(Nc1cnn(Cc2ccc(Cl)c(Cl)c2)c1)c1nc2ncccn2n1` belongs “inactive”. On to `CCOC(=O)C1CCN(S(=O)(=O)c2cccc(-c3cn4cccnc4n3)c2)CC1`, for which the “inhibition” value is 8.11%. Regarding `O=C1CC(N2CCOCC2)C(=O)N1c1ccc(Cl)cc1` (stereo not given), the outcome was inactive.

Turning to `CC(Sc1nnc(C2CC2)n1C)C(=O)Nc1ccc(N2CCOCC2)cc1` (stereo not given), the “inhibition” value is 5.68%.

In the case of `CCN(CC)S(=O)(=O)c1ccc(/C=C/C(=O)Nc2ccc(N3CCOCC3)cc2)cc1`, the “inhibition” value is 5.77%. The same measure, in the same setting: to `Cn1c(-c2ccccc2)cnc1SCC(N)=O` belongs 2.03%.

Regarding `COc1nc(N(c2ccccc2)c2ccccc2)nc(-n2ccnc2)n1`, the “inhibition” value was 25.7%. As for `C(=N\n1cnnc1)/c1ccc2ncccc2c1`, the call was inactive.

With `CC(C)OC(=O)CSc1nnc(-c2ccccn2)n1-c1ccccc1`, the “inhibition” value was 6.76%. For `C/C(CC1CC2=C(CC1(C)C)C(C)(C)CCC2)=N\NC(N)=S` (stereo not given), the molecule was called inactive. In the case of `Cc1nc(NC(=O)COC(=O)CCS(=O)(=O)c2ccccc2Cl)c(Cl)cc1Cl`, the “inhibition” value was 11.5%.

As for `Cc1ccc(NC(=S)NNc2ncc(C(F)(F)F)cc2Cl)cc1`, the molecule was called inactive. Regarding `O=c1c2cnn(-c3ccccc3Cl)c2ncn1Cc1cccnc1`, the “inhibition” value was 8.78%. On the same count and under the same terms, to `CC1=CC(C)C2C(=O)N(CCCN(C)C)C(=O)C2C1` (stereo not given) belongs 2.03%; to `COc1ccc(Nc2nc(N)nc(CSC(=S)N3CCN(c4ccccc4)CC3)n2)cc1`, 15.7%.

For orientation: inhibition means the share of the control response that was lost under treatment.
